Hit rate of the full screen: of about 13,000 compounds, about 3,200 (25%) showed an effect of 50% or more. The list shows a part of the results.

From article PMC4552634, “A New Set of Chemical Starting Points with Plasmodium falciparum Transmission-Blocking Potential for Antimalarial Drug Discovery” (PLoS ONE, 2015) come the findings set out here.

The subject of this test is P. falciparum stage V gametocytes. Also noted: BacTiter-Glo ATP luminescence viability of purified stage V gametocytes in 384-well plates, per cent inhibition versus DMSO. The conditions noted are these: 48 h, 5 µM; inhibitor.
With `Nc1c2c(nc3ccc(NC(=O)CCCCCc4ccccc4)cc13)CCCC2` [TCMDC-139060], the “% Inhibition” value is listed as -0.3465%. To `Cc1cccc(C(=O)Nc2ccnc(N(C)CCCN(C)Cc3cccc(O)c3)c2)c1` [TCMDC-134953] belongs -14.35%; to `CCN(CC)CCCN(CCCN(CC)CC)c1cc(C)nc(Nc2ccc3cc(Br)ccc3c2)n1` [TCMDC-137611], 92.7%; to `OC(CNCCCCCCNCC(O)c1ccc(Cl)c(Cl)c1)c1ccc(Cl)c(Cl)c1` (stereo not shown) [TCMDC-141987], 99.2%. To `Cc1ccc2nc(C)cc(NN=Cc3ccccc3Cl)c2c1` [TCMDC-142062] belongs -47.12%; to `Cc1cc(N[C@@H](Cc2ccccc2)C(=O)NCc2cccc(F)c2)nc(NCCCOC(C)C)n1` [TCMDC-134822], 52.41%; to `O=C(O[C@H]1CN[C@H](C#Cc2cc3ncnc(Nc4ccc5c(ccn5S(=O)(=O)c5cccs5)c4)c3s2)C1)N1CCOCC1` [TCMDC-134691], 26.92%. To `COc1ccc(CNCc2cccc(-c3ccc(-c4nc5ccc(C(F)(F)F)cc5[nH]4)cc3)c2)cc1` [TCMDC-132723] belongs -32.29%; to `c1ccc2c(c1)CN(CC1CCOCC1)CC1(CCN(Cc3c[nH]c4cnccc34)CC1)O2` [TCMDC-133380], 13.86%.

As for `O=C(Nc1cccc(-c2ccc(-c3nc4ccccc4[nH]3)cc2)c1)c1cccnc1` [TCMDC-136924], the “% Inhibition” value is reported as -5.994%. To `COc1ccc(Cn2ncc3c4c(N)nc(N)nc4ccc32)cc1OC` [TCMDC-131934] belongs 49.54%; to `O=C1NC(C(=O)Nc2ccccc2)C(c2ccccc2)S1` (stereo not shown) [TCMDC-131740], 2.02%. For `CC(C)CNCc1cccc(-c2ccccc2CNC2CCN(Cc3ccccc3)CC2)c1` [TCMDC-140469], the “% Inhibition” value is reported as 76.18%. To `Cc1cccc2nc(-c3ccc(-c4ccc(CN5CCC(CCN6CCCCC6)CC5)cc4)cc3)[nH]c12` [TCMDC-133929] belongs 114%. To `COc1cc(Nc2nccc(N3CCC(NC(=O)Nc4cccc(C(C)=O)c4)C3)n2)cc(OC)c1OC` (stereo not drawn) [TCMDC-133621] belongs -9.129%; to `Cc1cc(-c2nc3ccc(N4CCN(C)CC4)cc3[nH]2)nn1Cc1cc(Cl)ccc1OCC(C)C` [TCMDC-136722], 42.92%.

With `COc1ccc(O)c(C(=O)c2cc(C(=O)NC3CCCCC3)c(=O)n(C3CCCCC3)c2)c1` [TCMDC-124510], the “% Inhibition” value is recorded as 4.971%. To `CCN1CCC(N(Cc2ccc(-c3ccc(C(F)(F)F)cc3)cc2)C(=O)Cn2c(CCc3cccc(F)c3F)cc(=O)c3c2CCC3)CC1` [TCMDC-141265] belongs 65.76%. To `CS(=O)(=O)c1ccc(-c2cnc(N)c(-c3ccc(O)cc3)c2)cc1` [TCMDC-133348] belongs 24.96%. As to `CC(C)(C)OC(=O)NCC(=O)N(Cc1ccccc1)Cc1ccccc1` [TCMDC-131954], the “% Inhibition” value is given as 1.715%. To `COc1cc(Nc2nccc(-c3c(-c4cccc(NC(=O)c5c(F)cccc5F)c4)nn4ccccc34)n2)cc(OC)c1OC` [TCMDC-135668] belongs -53.25%; to `O=C(Nc1cccc(Cl)c1Cl)NC1CCN(Cc2cccc(O)c2)CC1` [TCMDC-136485], -12.42%. To `Cc1cc(OCC2CCN(c3ncc(C(=O)NC4CC4)cc3Cl)CC2)ccc1F` [TCMDC-134032] belongs 14.47%; to `O=C(COc1ccc(Cl)c(Cl)c1)NCCCCCN1CCCN(C(=O)Nc2ccc(Cl)c(Cl)c2)CC1` [TCMDC-136292], 72.04%. To `CCN(CC)/C(=N/C(=N)Nc1ccc(Cl)c(Cl)c1)NCCCCCCN/C(=N\C(=N)Nc1ccc(Cl)c(Cl)c1)N(CC)CC` [TCMDC-131808] belongs 116.2%; to `Cc1cc(F)ccc1-c1nc(Nc2ccncc2)c2ccn(C)c2n1` [TCMDC-141231], -13.59%.

For the compound `COc1ccc2ncc(F)c(CCN3CC(O)C(CNCc4ccc5c(c4)OCCO5)C3)c2n1` (stereo not shown) [TCMDC-136518], the “% Inhibition” value was 55.46%. Consider `COC(=O)c1cccc(NC(=O)NC2CCN(c3ccnc(NCc4ccc(F)cc4)n3)CC2)c1` [TCMDC-133636], for which the “% Inhibition” value is listed as 29.63%.

In the case of `Cc1cc(N(C)C)nc(Nc2ccc(NC(=O)Nc3ccccc3)cc2)n1` [TCMDC-124961], the “% Inhibition” value was -7.652%. To `CC(C)NC(C)(C)CN(Cc1ccc(-c2ccc(C(F)(F)F)cc2)cc1)C(=O)Cn1c(CCc2cccc(F)c2F)nc(=O)c2ccccc21` [TCMDC-141084] belongs 71.8%; to `O=C(Nc1ccc(OC2CCN(Cc3ccc(F)cc3)CC2)c(Cl)c1)c1cccs1` [TCMDC-133746], 32.62%; to `O=C(c1ccc(-c2ccc(Cl)cc2)o1)N1CCc2cc3nccc(N4CCN5CCC[C@H]5C4)c3cc21` [TCMDC-140116], 93.89%. On to `CCOC(=O)c1c(CN2CCCC2)n(-c2ccccc2)c2cc(Br)c(O)cc12` [TCMDC-124122], for which the “% Inhibition” value is on record as -23.97%. To `CCCOc1ccc(N2C(N)=NC(N)=NC2(C)C)cc1` [TCMDC-137702] belongs -17.71%. To `CC1CCCCC1N(C)C1CCN(CCCNC(=O)C=Cc2ccccc2Cl)CC1` (stereo not shown) [TCMDC-124442] belongs 1.29%. To `Cc1cc(NC2CCN(CC3CCCCC3)C2)nc(Nc2ccc(Br)cc2)n1` (stereo not shown) [TCMDC-137022] belongs 32.36%; to `O=C(Nc1cc(C(F)(F)F)cc(C(F)(F)F)c1)c1cc(Cl)ccc1O` [TCMDC-125465], 22.2%; to `O=C1CSc2ccc(CNC3CCN(CCc4c(F)cnc5ccc(F)cc45)CC3)nc2N1` [TCMDC-135095], -0.4072%. As to `Cc1cccc2[nH]c(-c3ccc(-c4cccc(NC(=O)c5cnn6cccnc56)c4)cc3)nc12` [TCMDC-136865], the “% Inhibition” value is given as 23.94%. To `CCCCCCCc1c(C)[nH]c2cccc(OC)c2c1=O` [TCMDC-138014] belongs 32.1%. To `ON=C(c1nc2ccccc2[nH]1)c1nc2ccccc2[nH]1` [TCMDC-125758] belongs 102.3%. In the case of `Cc1csc(-c2nonc2NC(=O)COc2ccccc2C(C)C)n1` [TCMDC-125014], the “% Inhibition” value was found to be -9.384%. To `Cn1nc(-c2cccc(CNC3CCc4ccccc43)c2)c2cnc(NC3CCCC3)nc21` (stereo not drawn) [TCMDC-135030] belongs -10.51%; to `NCc1ccc(-c2ccccc2CNC2CCN(Cc3ccccc3)CC2)cc1` [TCMDC-140468], 88.27%.

As for `Cl.Oc1ccccc1Nc1nc(NCc2ccco2)c2ccccc2n1` [TCMDC-124544], the “% Inhibition” value was -81.25%. To `CC(C)(C)Nc1cc(C(=O)N[C@@H](Cc2ccccc2)[C@H](O)CNC2CCOCC2)cc(N2CCCCS2(=O)=O)c1` [TCMDC-135686] belongs 8.531%; to `COc1cc(-n2cnc3cc(-c4ccc(Cl)cc4)sc3c2=O)ccc1OCCN1CCC(c2cccc(NC(C)=O)c2)CC1` [TCMDC-138930], 71.5%. To `CCN(Cc1cccc2ccccc12)c1ccc2nc(N)nc(N)c2c1` [TCMDC-137765] belongs -46.6%; to `CCN(CC)C(=O)C1CCCN(c2cc(C)nc(Nc3ccc(Cl)cc3)n2)C1` (stereo not shown) [TCMDC-132204], -2.665%; to `O=C(Nc1cccc(CN2CCCN(Cc3ccsc3)CC2)c1)c1cc2ccccc2s1` [TCMDC-134612], -54.77%. To `CC(=O)Nc1ccc(OCCCN(Cc2ccccc2C(F)(F)F)c2ccc(C(F)(F)F)c(C#N)c2)c(Cl)c1` [TCMDC-132785] belongs 61.05%; to `N#Cc1ccc(-c2ccc(C(=O)NCCCCN3CCC(c4ccc5c(c4OCc4ccccn4)CCCC5)CC3)cc2)cc1` [TCMDC-138737], 66.39%. Turning to `Cc1sc(CNCCCNc2cc(=O)c3ccccc3[nH]2)c(C(F)(F)F)c1C` [TCMDC-140906], the “% Inhibition” value is listed as 5.874%.

For the compound `CCc1ccc(N2C(=O)C3C(Cc4ccc(OC(C)(C)C)cc4)NC4(C(=O)N(Cc5ccccc5)c5ccc(F)cc54)C3C2=O)cc1` (stereo not drawn) [TCMDC-139770], the “% Inhibition” value was 11.03%. Regarding `NC(=O)c1cccc(Nc2nccc(Nc3ccc(Oc4c(Cl)cccc4Cl)c(Cl)c3)n2)c1` [TCMDC-138594], the “% Inhibition” value is -30.34%. Turning to `COc1cc(CCOc2c(C)nc(N)nc2N)cc(OC)c1OC` [TCMDC-131360], the “% Inhibition” value was -25.98%. To `O=C(Nc1cccc2ccccc12)N1CCC(NS(=O)(=O)c2cccc(C(F)(F)F)c2)CC1` [TCMDC-139437] belongs -43.48%; to `Fc1cccc(COc2ccc(-n3ccc4c(NCCCn5ccnc5)ncnc43)cc2Cl)n1` [TCMDC-135092], -5.729%; to `C[C@H](NC(=O)[C@H](CCCCNC(=O)OC(C)(C)C)NC(=O)OC(C)(C)c1ccc(-c2ccccc2)cc1)C(=O)OCc1ccccc1` [TCMDC-131396], 15.4%. To `O=C(CCCCCNC(=O)c1ccc(O)c(-c2ccc(Cl)c(Cl)c2)c1)NCCN1CCOCC1` [TCMDC-140848] belongs 9.445%; to `COc1ccc(C2C(C(=O)OC3CCCC3)=C(C)NC3=C2C(=O)CCC3)cc1Br` (stereo not shown) [TCMDC-124211], -24.26%. To `CC1(C)CCCC(=Cc2ccc(Br)cc2)C1(O)Cn1ccnc1` (stereo not drawn) [TCMDC-125214] belongs 19.91%; to `O=C(NCc1cccs1)[C@H](Cc1ccccc1)Nc1ccnc(NCC2CCCCC2)n1` [TCMDC-134708], -6.926%.

Take `COc1cc(Cc2cnc(N)nc2N)cc(OCCCCC#N)c1OC` [TCMDC-138035]: the “% Inhibition” value is -14.37%. To `CS(=O)(=O)Cc1ccc(Nc2nccc(NC3CCN(c4nccc(C(F)(F)F)n4)CC3)n2)cc1` [TCMDC-134397] belongs 7.117%. To `CCc1cc2c3c(N)nc(N)nc3ccc2n1CC` [TCMDC-137851] belongs 94.91%; to `CC(C)[C@H]1CC[C@H](C)C[C@@H]1OC(=O)N[C@@H](Cc1ccc(O)cc1)C(=O)NC1CCN(Cc2ccc(OCCCN(C)C)cc2)C1` (stereo partly shown) [TCMDC-140497], 106.1%; to `CCCCCCCC/C=C\CCCCCCCC(=O)NCc1ccc(O)c(OC)c1` [TCMDC-124289], 45.72%. Take `CC(C)NCc1ccc(-c2cccc(CN3CCC(c4ccccc4)CC3)c2)c(C(=O)NCC2CCCCC2)c1` [TCMDC-134701]: the “% Inhibition” value came out at 29.45%.

For `COc1ccc(C(C)Nc2nc(N)c3cc(OC)c(OC)cc3n2)cc1.Cl` (stereo not drawn) [TCMDC-131891], the “% Inhibition” value is reported as 10.29%.

For the compound `Cc1ccc(NC(=O)c2ccc(Cl)c(Cl)c2)cc1-c1ccc(C(=O)Nc2ccncc2)cc1` [TCMDC-133696], the “% Inhibition” value is listed as -4.564%.

Take `CNc1c2c(nc3ccc(NC(=O)CCCCCCc4ccccc4)cc13)CCCC2` [TCMDC-139066]: the “% Inhibition” value is listed as 79.48%. To `O=C(O)C(F)(F)F.c1cc(-c2ccc(CNC3CCOCC3)cc2)cc(-c2nc3ccccc3[nH]2)c1` [TCMDC-132572] belongs 48.89%; to `Cc1cc(O)nc(NC(=N)NOCc2ccccc2)n1` [TCMDC-131683], 7.113%; to `COc1ccc2nccc([C@@H](O)CN3CCC(NCc4ccc5c(c4)oc(=S)n5C)CC3)c2c1` [TCMDC-141186], 1.23%. As for `CN(CCc1ccccn1)Cc1ccc(-c2ccc(-c3nc4ccccc4[nH]3)s2)cc1` [TCMDC-136766], the “% Inhibition” value amounted to 58.81%. As for `O=[N+]([O-])c1ccc(C=NNc2nc(Nc3ccccc3)nc(Nc3ccccc3)n2)o1` [TCMDC-125802], the “% Inhibition” value is 108.2%.

In the case of `COc1cc(OC)c(OC)cc1CN1CCC2(CC1)CN(Cc1ccc(Cl)c(Cl)c1)C(=O)O2` [TCMDC-132175], the “% Inhibition” value is given as 23.65%. To `COc1cccc(C(=O)N2CCN(Cc3cccc(NC(=O)c4cccs4)c3)CC2)c1` [TCMDC-136327] belongs -13.29%.

One may read the % Inhibition as the drop in the measured response relative to a control, in per cent.
